In all, about 5,500 compounds went through this assay and about 2,000 (36%) were called active. Inconclusive results (about 18%) are left out. Rule as the data show it: active = normalized growth mostly below about 0.91 (no sharp cut-off); inconclusive = no clear call, values can overlap the other calls; inactive = mostly above about 0.92. The list shows a part of the results.
Assay: chemical genetic growth profiling, strain panel (AID 1159580);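 also: tested at 20 µM; growth read once vehicle control cultures reached saturation at 30 °C; 1 = growth at the plate median or of vehicle wells; lower values mean less growth of the strain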
Conditions: S. cerevisiae deletion strains, growth OD

Measured: normalized growth

CC(CC(=O)C(O)C(C)(C)O)C1C(=O)CC2(C)C3=CCC4C(C)(C)C(OC5OCC(O)C(O)C5O)CCC45CC35C(O)CC12C (configuration not stated)
inactive: locus YAL021C, strain ccr4, active compounds read low 1.01 | locus YAL026C, strain drs2, active compounds read low 1.01 | locus YAL030W, strain snc1, active compounds read low 1.01 | locus YBL061C, strain skt5, active compounds read low 1.01 | locus YBR009C, strain hhf1, active compounds read low 1.01 | locus YBR023C, strain chs3, active compounds read low 1.02 | locus YBR171W, strain sec66, active compounds read low 1.03 | locus YBR231C, strain swc5, active compounds read low 1.01 | locus YBR279W, strain paf1, active compounds read low 1.02 | locus YCL011C, strain gbp2, active compounds read low 1.01 | locus YCL016C, strain dcc1, active compounds read low 1.01 | locus YCL061C, strain MRC1, active compounds read low 1.01 | locus YCL069W, strain vba3, active compounds read low 1 | locus YCR088W, strain abp1, active compounds read low 1.02 | locus YDL005C, strain med2, active compounds read low 1.01 | locus YDL040C, strain nat1, active compounds read low 1.02 | locus YDR001C, strain nth1, active compounds read low 1.01 | locus YDR069C, strain doa4, active compounds read low 1.01 | locus YDR137W, strain rgp1, active compounds read low 0.974 | locus YDR159W, strain sac3, active compounds read low 1.02 | locus YDR195W, strain ref2 0.987 | locus YDR297W, strain sur2, active compounds read low 1.01 | locus YDR334W, strain swr1, active compounds read low 1.02 | locus YDR335W, strain msn5, active compounds read low 1.02 | locus YDR392W, strain spt3, active compounds read low 1.04 | locus YEL003W, strain gim4, active compounds read low 1.01 | locus YEL037C, strain rad23, active compounds read low 1.07 | locus YEL061C, strain CIN8 (second series), active compounds read low 1.01 | locus YER015W, strain faa2, active compounds read low 1.01 | locus YER016W, strain bim1, active compounds read low 1.02 | locus YER111C, strain swi4, active compounds read low 1.01 | locus YER155C, strain BEM2 (second series), active compounds read low 1.02 | locus YFR010W, strain ubp6, active compounds read low 1.01 | locus YGL167C, strain pmr1, active compounds read low 1.01 | locus YGL173C, strain kem1, active compounds read low 1.03 | locus YGL227W, strain vid30, active compounds read low 1.01 | locus YGL240W, strain doc1, active compounds read low 1.01 | locus YGL253W, strain hxk2, active compounds read low 1.02 | locus YHR013C, strain ard1, active compounds read low 1.02 | locus YHR027C, strain rpn1, active compounds read low 1.01 | locus YHR142W, strain chs7, active compounds read low 1 | locus YJL092W, strain hpr5, active compounds read low 1.02 | locus YJL095W, strain BCK1 (second series), active compounds read low 1.01 | locus YJL115W, strain asf1, active compounds read low 1.01 | locus YJL129C, strain trk1, active compounds read low 1.02 | locus YJL154C, strain vps35, active compounds read low 1.02 | locus YJL164C, strain tpk1, active compounds read low 1.03 | locus YJL166W, strain qcr8, active compounds read low 1.01 | locus YJL187C, strain SWE1, active compounds read low 1.01 | locus YKL160W, strain elf1, active compounds read low 1.01 | locus YKR026C, strain gcn3, active compounds read low 1.02 | locus YKR091W, strain srl3, active compounds read low 1.02 | locus YLL001W, strain dnm1, active compounds read low 1.03 | locus YLL026W, active compounds read low 1.02 | locus YLL041C, strain sdh2, active compounds read low 1.01 | locus YLR027C, strain aat2, active compounds read low 1 | locus YLR221C, strain rsa3, active compounds read low 1.01 | locus YLR258W, strain gsy2, active compounds read low 1.02 | locus YLR262C, strain YPT6 (second series), active compounds read low 1.02 | locus YLR320W, strain mms22, active compounds read low 1.03 | locus YLR342W, strain FKS1, active compounds read low 1.01 | locus YLR357W, strain rsc2, active compounds read low 1.02 | locus YLR370C, strain arc18, active compounds read low 0.995 | locus YLR384C, strain iki3, active compounds read low 1.01 | locus YML120C, strain ndi1, active compounds read low 1.02 | locus YMR058W, strain fet3, active compounds read low 1.01 | locus YMR125W, strain sto1, active compounds read low 1.03 | locus YMR129W, active compounds read low 1.01 | locus YMR205C, strain PFK2, active compounds read low 1.02 | locus YMR231W, strain pep5, active compounds read low 1 | locus YNL071W, strain lat1, active compounds read low 1.01 | locus YNL209W, strain ssb2, active compounds read low 1.01 | locus YNL248C, strain rpa49, active compounds read low 1.01 | locus YNL322C, strain KRE1 (second series), active compounds read low 1.01 | locus YNR049C, strain mso1, active compounds read low 1.02 | locus YOR001W, strain rrp6, active compounds read low 1.01 | locus YOR070C, strain gyp1, active compounds read low 1.01 | locus YOR080W, strain dia2, active compounds read low 1.02 | locus YOR083W, strain WHI5, active compounds read low 1.02 | locus YOR106W, strain vam3, active compounds read low 1 | locus YOR265W, strain rbl2, active compounds read low 1.01 | locus YOR270C, strain vph1, active compounds read low 1.02 | locus YOR290C, strain snf2, active compounds read low 1.02 | locus YPL051W, strain arl3, active compounds read low 1.01 | locus YPL078C, strain atp4, active compounds read low 1.02 | locus YPL106C, strain sse1, active compounds read low 1 | locus YPL240C, strain hsp82, active compounds read low 1.02
